Measured values: PubChem BioAssay (EPA / NIEHS)
Records with an inconclusive call do not appear. Active and inactive are the calls of the source. Rule for the calls, unless noted: active = hit-call score of the fitted dose curve at least 0.9, where 1 is the maximum; inconclusive = response in the unintended direction; inactive = score below 0.9.

How the values were obtained:
[1] = TOX21_p53_BLA_p2_viability: Viability Assessment in the Tox21 HCT-116 p53 Agonism Beta-lactamase Assay, Phase 2 (AID 2283591);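 note: actives lower the ATP signal meaning cytotoxicity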
How it was run: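 Cytotoxicity readout: CellTiter-Glo ATP luminescence, 30 min at room temperature, after the beta-lactamase read. Cells were HCT116 exposed 16 h at 37C to compounds pin-transferred at 217-fold dilution from DMSO stocks.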

[2] = target: Cellular tumor antigen p53 (Homo sapiens) (UniProt P04637); test: TOX21_p53_BLA_p2_ratio: Tox21 HCT-116 p53 Agonism Beta-lactamase Assay, Ratio, Phase 2 (AID 2283592)
Sequence of Cellular tumor antigen p53 (Homo sapiens) (P04637 whole entry, looked up): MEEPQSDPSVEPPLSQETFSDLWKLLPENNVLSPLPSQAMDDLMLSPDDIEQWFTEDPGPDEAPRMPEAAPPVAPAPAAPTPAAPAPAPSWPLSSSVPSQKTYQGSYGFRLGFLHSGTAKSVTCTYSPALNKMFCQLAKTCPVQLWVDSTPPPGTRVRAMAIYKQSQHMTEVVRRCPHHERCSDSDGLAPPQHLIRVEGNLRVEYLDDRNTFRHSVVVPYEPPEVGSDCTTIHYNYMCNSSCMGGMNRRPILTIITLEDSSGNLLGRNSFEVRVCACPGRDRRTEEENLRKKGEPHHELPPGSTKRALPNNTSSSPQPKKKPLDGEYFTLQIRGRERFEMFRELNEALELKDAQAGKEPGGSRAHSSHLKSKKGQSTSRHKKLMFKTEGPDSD
How it was run: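 Readout: blue/green (460/530 nm) FRET emission ratio after 2 h CCF4-AM loading at room temperature, excitation 405 nm. HCT116 p53 bla cells, 16 h compound exposure at 37C, 5% CO2; agonist direction fitted against DMSO baseline.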

[3] = TOX21_p53_BLA_p3_viability: Viability Assessment in the Tox21 HCT-116 p53 Agonism Beta-lactamase Assay, Phase 3 (AID 2283593);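 note: cells exposed to compound for 16 h before reading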
How it was run: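 Cellular ATP was quantified by CellTiter-Glo luminescence, read after 30 min at room temperature. Beforehand, HCT116 cells (4000/well) received compound 5 h post-seeding, 217-fold diluted from DMSO, then incubated 16 h at 37C.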

[4] = target: Cellular tumor antigen p53 (Homo sapiens) (UniProt P04637); test: TOX21_p53_BLA_p3_ratio: Tox21 HCT-116 p53 Agonism Beta-lactamase Assay, Ratio, Phase 3 (AID 2283596)
How it was run: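 Cells were seeded at 4000/well, rested 5 h at 37C, then dosed with DMSO compound solutions (217-fold dilution) for 16 h. CCF4-AM substrate was loaded for 2 h at room temperature, and the 460/530 nm emission ratio was fitted for gain of signal versus DMSO.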

[5] = TOX21_p53_BLA_p4_viability: Viability Assessment in the Tox21 HCT-116 p53 Agonism Beta-lactamase Assay, Phase 4 (AID 2283597);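 note: hits lower the luminescence signal meaning cytotoxicity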
How it was run: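 ATP content by CellTiter-Glo luminescence, 30 min RT, read after the beta-lactamase ratio step. Cells: HCT116, 4000/well, compound added after 5 h, exposure 16 h at 37C. Signal loss = reduced viability.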

[6] = target: Cellular tumor antigen p53 (Homo sapiens) (UniProt P04637); test: TOX21_p53_BLA_p5_ratio: Tox21 HCT-116 p53 Agonism Beta-lactamase Assay, Ratio, Phase 5 (AID 2283599)
How it was run: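 Beta-lactamase reporter ratio (blue 460 nm over green 530 nm, 405 nm excitation) after 2 h CCF4-AM loading, in HCT-116 cells exposed 16 h at 37 C to compounds pinned at 217-fold dilution. Increases relative to DMSO baseline scored.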

[7] = target: Cellular tumor antigen p53 (Homo sapiens) (UniProt P04637); test: TOX21_p53_BLA_p4_ratio: Tox21 HCT-116 p53 Agonism Beta-lactamase Assay, Ratio, Phase 4 (AID 2283601)
How it was run: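 Signal is the blue/green (460nm/530nm) ratio of cleaved versus uncleaved CCF4-AM substrate, read after 2 h substrate loading. Cells were HCT116 carrying the p53-responsive beta-lactamase reporter, dosed 16 h at 37C, 5% CO2; CellTiter-Glo measured in parallel.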

[8] = test system: Brachyury (BRA) Protein Expression, Deisenroth Lab, TBXT (gene 6862); test: CCTE_Deisenroth_DEVTOX-GLR_legacy_Bra: (Legacy) CCTE's DevTox GLR-Endo Assay Evaluation of Brachyury (BRA) Protein Expression, Deisenroth Lab (AID 2284329; active = hit-call score of the fitted dose curve at least 0.9, where 1 is the maximum; inactive = score below 0.9)
How it was run: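 Percent Bra-positive cells, scored by high-content imaging against a threshold of 5x BMAD over the undifferentiated control median, with the 0.2% DMSO median subtracted. RUES2-GLR cultures were dosed twice at 24 h intervals across a 48 h differentiation, at 1 nM–200 uM in ten steps, with n=4 replicates.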

[9] = CCTE_Deisenroth_DEVTOX-GLR_legacy_CellCount: (Legacy) Viability Assessment in CCTE's DevTox GLR-Endo Assay, Deisenroth Lab (AID 2284331; active = hit-call score of the fitted dose curve at least 0.9, where 1 is the maximum; inactive = score below 0.9); settings: actives raise or lower the signal
How it was run: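 Viability is taken from imaged nuclei counts in fixed RUES2-GLR cultures after 48 h of differentiation under two 24 h-spaced chemical exposures, 10 concentrations from 1 nM to 200 uM, gain or loss versus DMSO baseline.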

[10] = test system: SRY-box transcription factor 17 (SOX17) Protein Expression, Deisenroth Lab, SOX17 (gene 64321); test: CCTE_Deisenroth_DEVTOX-GLR_legacy_Sox17: (Legacy) CCTE's DevTox GLR-Endo Assay Evaluation of SRY-box transcription factor 17 (SOX17) Protein Expression, Deisenroth Lab (AID 2284341; active = hit-call score of the fitted dose curve at least 0.9, where 1 is the maximum; inactive = score below 0.9); settings: actives raise or lower the signal
How it was run: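 Endoderm-differentiation readout in RUES2-GLR human pluripotent cells at 48 h, concentrations spanning 1 nM - 200 uM. Sox17-positive cells divided by total cell count; gain or loss relative to DMSO solvent control, n=4 experimental replicates.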

[11] = test system: SRY-box transcription factor 2 (SOX2) Protein Expression, Deisenroth Lab, SOX2 (gene 6657); test: CCTE_Deisenroth_DEVTOX-GLR_legacy_Sox2: (Legacy) CCTE's DevTox GLR-Endo Assay Evaluation of SRY-box transcription factor 2 (SOX2) Protein Expression, Deisenroth Lab (AID 2284346; active = hit-call score of the fitted dose curve at least 0.9, where 1 is the maximum; inactive = score below 0.9)
How it was run: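 Percent Sox2-positive cells was scored by high-content imaging of 5 fields per well. Positivity cutoff was 5x BMAD over the directed endoderm control, and the DMSO median was subtracted. Cells were RUES2-GLR, dosed twice at 24-h intervals over 48 h of differentiation (1 nM-200 uM).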

[12] = test system: SRY-box transcription factor 2 (SOX2) Protein Expression, Deisenroth Lab, SOX2 (gene 6657); test: CCTE_Deisenroth_DEVTOX-GLR_Endo_SOX2: CCTE's DevTox GLR-Endo Assay Evaluation of SRY-box transcription factor 2 (SOX2) Protein Expression, Deisenroth Lab (AID 2284412)
How it was run: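 Endpoint is percent SOX2-positive cells (SOX2+ count/total cells) minus 0.2% DMSO control, from high-content imaging of fixed, nuclear-stained RUES2-GLR cells. Dosing twice at 24 h intervals over 48 h differentiation, 1 nM–200 uM in 10 points.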

[13] = test system: SRY-box transcription factor 17 (SOX17) Protein Expression, Deisenroth Lab, SOX17 (gene 64321); test: CCTE_Deisenroth_DEVTOX-GLR_Endo_SOX17: CCTE's DevTox GLR-Endo Assay Evaluation of SRY-box transcription factor 17 (SOX17) Protein Expression, Deisenroth Lab (AID 2284413; active = hit-call score of the fitted dose curve at least 0.9, where 1 is the maximum; inactive = score below 0.9)
How it was run: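 RUES2-GLR human pluripotent cells were seeded 24 h, then differentiated toward endoderm for 48 h with two chemical exposures 24 h apart (10-point series, 1 nM - 200 uM). Nuclei-stained fixed cells were imaged; endpoint is percent change in SOX17+ cells versus 0.2% DMSO.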

[14] = CCTE_Deisenroth_DEVTOX-GLR_Endo_CellCount: Viability Assessment in CCTE's DevTox GLR-Endo Assay, Deisenroth Lab (AID 2284420; active = hit-call score of the fitted dose curve at least 0.9, where 1 is the maximum; inactive = score below 0.9)
How it was run: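 Nuclei counted by fluorescence microscopy as a surrogate for cell number, expressed as percent change relative to 0.2% DMSO control. Human RUES2-GLR cells, 48 h differentiation, dosed twice; 1 nM - 200 uM series.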

[15] = test system: SRY-box transcription factor 17 (SOX17) Protein Expression, Deisenroth Lab, SOX17 (gene 64321); test: CCTE_Deisenroth_DEVTOX-GLR_Pluri_SOX17: CCTE's DevTox GLR-Pluri Assay Evaluation of SRY-box transcription factor 17 (SOX17) Protein Expression, Deisenroth Lab (AID 2284427)
How it was run: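 Readout: percent SOX17+ cells (SOX17+ count/cell count) by high-content imaging of an inducible fluorescent reporter, corrected for 0.2% DMSO solvent control. RUES2-GLR cells, 48 h differentiation, dosed twice at 24 h intervals, 1 nM - 200 uM.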

[16] = test system: Brachyury (BRA) Protein Expression, Deisenroth Lab, TBXT (gene 6862); test: CCTE_Deisenroth_DEVTOX-GLR_Pluri_BRA: CCTE's DevTox GLR-Pluri Assay Evaluation of Brachyury (BRA) Protein Expression, Deisenroth Lab (AID 2284429)
How it was run: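 Percent BRA+ cells (BRA+ count over total cells) by high-content imaging of fixed RUES2-GLR cultures, corrected by 0.2% DMSO control. Cells received two doses over 48-hour differentiation, 1 nM–200 uM, n=4 experiments.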

[17] = CCTE_Deisenroth_DEVTOX-GLR_Pluri_CellCount: Viability Assessment in CCTE's DevTox GLR-Pluri Assay Evaluation of Total Cell Counts, Deisenroth Lab (AID 2284430; active = hit-call score of the fitted dose curve at least 0.9, where 1 is the maximum; inactive = score below 0.9)
How it was run: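 Cytotoxicity readout: fluorescent nuclei counts by high-content imaging, expressed as percent change relative to 0.2% DMSO. Human RUES2-GLR pluripotent line differentiated 48 h, dosed twice at 24-h intervals across 1 nM - 200 uM (10 points).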

[18] = TOX21_p53_BLA_p5_viability: Viability Assessment in the Tox21 HCT-116 p53 Agonism Beta-lactamase Assay, Phase 5 (AID 2283600)
How it was run: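 ATP luminescence (CellTiter-Glo, 30 min, RT) served as the viability read-out, with loss of signal indicating cytotoxicity. Compounds in DMSO were pinned at a 217-fold dilution onto 4000 cells/well and incubated 16 h, 37C.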

[19] = CCTE_Harrill_HTTr_Viability_MCF7: CCTE's 6-hour Cell Viability Assessment for the High-Throughput Transcriptomics (HTTr) Platform, in MCF-7 cells cultured in DMEM + 10% fetal bovine serum, Harrill Lab (AID 2284010; active = hit-call score of the fitted dose curve at least 0.9, where 1 is the maximum; inactive = score below 0.9)
How it was run: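 Read-out is propidium iodide gain of signal by high-content imaging, reflecting membrane integrity loss. Measurements are taken 6 h after dosing, eight concentrations per chemical, with DMSO serving as baseline for bidirectional curve fitting.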

[20] = CCTE_Harrill_HTTr_Apoptosis_MCF7: CCTE's 6-hour Apoptosis Assessment for the High-Throughput Transcriptomics (HTTr) Platform, in MCF-7 cells cultured in DMEM + 10% fetal bovine serum, Harrill Lab (AID 2284011; active = hit-call score of the fitted dose curve at least 0.9, where 1 is the maximum; inactive = score below 0.9)
How it was run: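 Read-out: CellEvent Caspase 3/7 Green signal by high content imaging, gain-of-signal indicating apoptosis. MCF-7 cells, DMEM + 10% FBS, eight-point dilution series, 6 h exposure. Curves fitted bidirectionally relative to DMSO negative control.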

[21] = CCTE_Harrill_HTTr_CellCount_MCF7: CCTE's Cell Proliferation Assessment for the High-Throughput Transcriptomics (HTTr) Platform, Harrill Lab (AID 2284012);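 note: cells exposed to compound for six hours; intended direction is loss of nuclei count meaning fewer cells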
How it was run: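 Cell count served as viability reporter: loss of Hoechst-stained nuclei, counted by high content imaging, marks decreased growth or survival. Exposure was 6 h in MCF-7 cells across eight concentrations, with DMSO as baseline.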

For Cc1ccc(NC(=O)c2ccc(CN3CCN(C)CC3)cc2)cc1Nc1nccc(-c2cccnc2)n1, the outcome [1] was “inactive”, the outcome [2] was “inactive” and the outcome [3] was “inactive”. The outcome [4] was “inactive”, the outcome [5] was “inactive” and the outcome [6] was “inactive”. For the same compound, the outcome [7] was “inactive”, the AC50 [8] was 20.1 µM (active) and the AC50 [9] was 15.9 µM (active). For the same compound, the AC50 [10] was 16.5 µM (active), the AC50 [11] was 19.3 µM (active) and the AC50 [12] was 25.6 µM (active). For the same compound, the AC50 [13] was 14.2 µM (active), the AC50 [14] was 15.8 µM (active) and the AC50 [15] was 47.4 µM (active). For the same compound, the AC50 [16] was 23.2 µM (active) and the AC50 [17] was 22.4 µM (active).

In the case of COc1cc2[nH]c(C)c(CCN3CCN(c4ccccc4)CC3)c2cc1OC, the outcome [1] was “inactive”, the outcome [2] was “inactive” and the outcome [3] was “inactive”. For the same compound, the outcome [4] was “inactive”, the outcome [5] was “inactive” and the outcome [18] was “inactive”.

For CC(C)(C)c1ccc(C(=O)CCCN2CCC(OC(c3ccccc3)c3ccccc3)CC2)cc1, the outcome [1] was “inactive”, the outcome [2] was “inactive” and the AC50 [3] was 31.1 µM (active). For the same compound, the AC50 [4] was 34.6 µM (active), the outcome [5] was “inactive” and the outcome [18] was “inactive”.

For OCC1CC2CC1C1CCC(CO)C21 (configuration not stated), the outcome [1] was “inactive”, the outcome [2] was “inactive” and the outcome [3] was “inactive”. The outcome [4] was “inactive”, the outcome [5] was “inactive” and the outcome [6] was “inactive”. The outcome [7] was “inactive”, the outcome [19] was “inactive” and the outcome [20] was “inactive”. The outcome [21] was “inactive”.

For C1CCN2C[C@@H]3C[C@@H](CN4CCCC[C@@H]34)[C@H]2C1, the outcome [1] was “inactive”, the outcome [2] was “inactive” and the outcome [3] was “inactive”. For the same compound, the outcome [4] was “inactive”, the outcome [5] was “inactive” and the outcome [6] was “inactive”. The outcome [7] was “inactive”.

In the case of CC(C[N+](C)(C)C)OC(N)=O (configuration not stated), the outcome [1] was “inactive”, the outcome [2] was “inactive” and the outcome [3] was “inactive”. For the same compound, the outcome [4] was “inactive”, the outcome [5] was “inactive” and the outcome [18] was “inactive”.
